From PubChem BioAssay (NCATS)
Records with an inconclusive call do not appear. Active and inactive are the calls of the source. Unless noted, the call rests on the fitted dose curve; in most records, active means well fitted curve in the direction sought with a large enough effect; inconclusive means small, poorly fitted or top-dose-only effect, or another doubt; inactive means no such curve, though single readings can be large; an effect the other way counts as inactive or inconclusive.

Columns and labels:
[1] = AP1 Signaling Pathway (AID 357; active means well fitted curve in either direction with a large enough effect, not every such curve was filed as active;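 further: ME-180 reporter cells stimulated with EGF at its EC50 level; on the % scale 0 is the no-effect control and ±100 the full control effect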); settings: ME-180 AP-1-bla reporter, EGF-induced, beta-lactamase ratio, 5 h; at 7.69 µM (top of the series) unless noted
Outline: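 Cells are seeded overnight, exposed to compound titrations and an EC50 level of EGF for 5 hours at 37 °C, then loaded with CCF4 dye for 2.5 hours. Beta-lactamase activity under the AP-1 element is read as a blue/green ratio.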

[2] = target: Cytochrome P450 1A2 (Homo sapiens) (UniProt P05177); experiment: p450-cyp1a2 (AID 410; calls by dose curve; further: potency means the concentration at half of the fitted maximal effect)
Outline: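 Human CYP1A2 (20nM) demethylated Luciferin-ME at its Km (100uM) in 100mM KPO4. After 10 min compound preincubation, NADPH regeneration ran the reaction 60 min at room temperature. Luciferin was read by luminescence, normalized to 57 uM furafylline.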

[3] = target: Glucocorticoid receptor (Homo sapiens) (UniProt P04150); experiment: GR-GFP Redistribution (AID 450;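 active means compounds whose dose series gives a full or clear partial fitted curve of increased nuclear translocation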; further: potency means the concentration at half of the fitted maximal effect); settings: U2OS GR-GFP nuclear translocation, laser cytometry, 2 h
[4] = target: Glucocorticoid receptor (Homo sapiens) (UniProt P04150); experiment: GR-EFC Redistribution (AID 451; calls by dose curve; further: potency means the concentration at half of the fitted maximal effect); settings: CHO-K1 GR-EFC translocation, beta-gal luminescence, 2 h
Outline: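 CHO-K1 cells expressing nuclear EA and GR-ED fragments of b-gal; compounds titrated up to 46 uM final, 2 h at 37 C. GR nuclear translocation read as complemented b-gal luminescence after 1 h RT detection.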

[5] = target: Cytochrome P450 3A4 (Homo sapiens) (UniProt P08684); experiment: qHTS Assay for Activators of Cytochrome P450 3A4 (AID 885); further: nearly all actives have a fitted effect of over 65% in size
Outline: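 20nM CYP3A4 + 25uM Luciferin-PPXE (=KM), 200mM KPO4; cpd 10 min RT; NADPH regen, 60 min RT; stop w/ detection buffer, 20 min; luminescence. Normalized to 57 uM ketoconazole.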

[6] = qHTS Assay for Lipid Storage Modulators (AID 1519; calls by dose curve); settings: Drosophila S3 cells, BODIPY lipid droplet/cell ratio, laser cytometry, cells loaded with oleic acid; for activity change, negative = inhibition: at 57.5 µM (top of the series)
Outline: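 Cells seeded at 5,000 per well were treated with compounds over a concentration series and loaded with oleic acid (400 uM, as added). Lipid droplet fluorescence (488 nm excitation, 500-530 nm channel) was read by laser-scanning cytometry and normalized to 20 uM Triacsin C.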

[7] = target: Dual specificity protein kinase CLK4 (Homo sapiens) (UniProt Q9HAZ1); experiment: qHTS Assay for Inhibitors of CDC-like Kinase 4 (Kinase-Glo Assay) (AID 1770); further: nearly all actives have a fitted effect of over 65% in size; further: potency means the concentration at half of the fitted maximal effect
Outline: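 Clk4 25 nM, RS peptide 100 uM, ATP 1 uM, pH 7.5 Tris, 10 mM MgCl2, 2.5 mM DTT; 4.5 h RT; ATP depletion read by Kinase-Glo luminescence.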

[8] = Primary qHTS for small molecule stabilizers of the endoplasmic reticulum resident proteome: Secreted ER Calcium Modulated Protein (SERCaMP) assay (AID 1508630); further: on the % scale 0 is the no-effect control and ±100 the full control effect
Outline: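 GLuc-SERCaMP-expressing SH-SY5Y cells, pretreated 16 h with compound, are challenged with thapsigargin to empty ER calcium stores; after 4 h, coelenterazine is added directly to the medium and luminescence is imaged.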

[9] = target: Lysosomal acid glucosylceramidase (Homo sapiens) (UniProt P04062); experiment: Glucocerebrosidase-p2 (AID 348; in the data active means potency below about 10 µM; further: potency means the concentration at half of the fitted maximal effect); settings: purified GBA, blue fluorogenic substrate, 40 min
Outline: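 Compounds titrated from 0.6 nM upwards against 0.2 nM enzyme in pH 5.9 citric acid/KH2PO4, taurocholate, tween-20; blue fluorogenic substrate 80 uM, 40 min room temperature, stopped and read Ex 365/Em 440 for AC50.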

[10] = NFAT Signaling Pathway (AID 444; active means well fitted curve in either direction with a large enough effect, not every such curve was filed as active;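 further: carbachol stimulus at about its EC50 of 1 µM final; on the % scale 0 is the no-effect control and ±100 the full control effect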); settings: Jurkat NFAT-bla M1, carbachol, beta-lactamase ratio, 5 h; at 7.69 µM (top of the series) unless noted
Outline: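 Jurkat cells with NFAT-driven β-lactamase reporter and co-expressed M1 receptor, stimulated with carbachol (final 1 uM, ~EC50), compound titration, 5 h at 37 °C. CCF4 loaded 1 h at RT; 460/530 nm ratio gave %activity and AC50.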

[11] = Stat Signaling Pathway (AID 446; active means well fitted curve in either direction with a large enough effect, not every such curve was filed as active;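 further: ME-180 cervical cancer cells given 40 pM IL-6 alongside compound; SIE-controlled beta-lactamase reporter measured as 460/530 nm FRET emission ratio; on the % scale 0 is the no-effect control and ±100 the full control effect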); settings: ME-180 SIE beta-lactamase reporter, IL-6 stimulated, 5 h; at 7.69 µM (top of the series) unless noted
Outline: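 ME-180 SIE-bla cells; overnight plating; cpd + IL-6 40 pM, 5 h, 37 C; LiveBLAzer 2.5 h RT; 460/530 nm emission ratio. Normalized to 300 pM IL-6 and 125 nM JAK inhibitor controls.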

[12] = target: Mitogen-activated protein kinase 10 (Mus musculus) (UniProt Q61831); experiment: JNK3 AlphaScreen Assay (AID 530; active means well fitted curve in either direction with a large enough effect, not every such curve was filed as active)
Outline: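 qHTS format: compounds tested as titrations against IL-1beta/TNF-alpha-activated HepG2 lysate JNK3 with biotin-GST-cJun substrate and 10 uM ATP at room temperature. Loss of anti-phospho-cJun AlphaScreen signal indicates inhibition.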

[13] = target: 3',5'-cyclic-AMP phosphodiesterase 4B (Homo sapiens) (UniProt Q07343); experiment: qHTS Assay for Inhibitors of PDE-IV (AID 607; active means well fitted activation curve with a large enough effect in the main read-out, with a control signal flat, not every such curve was filed as active; further: % of control where 0% means no effect)
Outline: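 ACTOne HEK293 cells carry a modified cAMP-gated CNG channel and express endogenous PDE4; plated 1000 cells/well, compounds up to 22.9 uM final. Membrane-potential dye fluorescence (ex 535/em 590) was read; parental cells received 10 uM forskolin + 100 uM RO 20-1724.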

[14] = target: Dual specificity protein kinase CLK4 (Homo sapiens) (UniProt Q9HAZ1); experiment: qHTS Assay for Inhibitors of CDC-like Kinase 4 (ADP-FP Assay) (AID 1795);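 further: recombinant human CLK4 phosphorylating RS repeat peptide at 1 µM ATP; on the % scale 0 is the no-effect control and ±100 the full control effect; nearly all actives have a fitted effect of over 60% in size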
Outline: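 Kinase activity was followed as ADP output, converted from fluorescence polarization with a calibration curve. Reactions ran one hour at low ATP (1 uM) with RS peptide substrate.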

[15] = target: Ubiquitin carboxyl-terminal hydrolase 1 (Homo sapiens) (UniProt O94782); experiment: Inhibitors of USP1/UAF1: Pilot qHTS (AID 504865);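 further: rhodamine fluorescence freed from ubiquitin-rhodamine substrate followed over time; top concentration of the series differs between compounds; on the % scale 0 is the no-effect control and ±100 the full control effect; nearly all actives have a fitted effect of over 35% in size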
Outline: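 Enzyme-free wells gave the negative control, while test wells held 1nM USP1/UAF1 preincubated with compound for 15 min at room temperature. Ub-Rho at 150nM final started the reaction, and fluorescence at 480/540 nm was recorded kinetically.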

[16] = target: Cytochrome P450 3A4 (Homo sapiens) (UniProt P08684); experiment: qHTS Assay for Inhibitors and Substrates of Cytochrome P450 3A4 (AID 884); further: nearly all actives have a fitted effect of over 50% in size; further: potency means the concentration at half of the fitted maximal effect
Outline: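 20 nM human CYP3A4 with 25 uM Luciferin-PPXE (at KM) in 200 mM KPO4, preincubated 10 min with compound; NADPH regeneration started a 60 min RT reaction. Luciferin detected by luminescence, normalized to 57 uM ketoconazole as full inhibition.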

[17] = target: Cytochrome P450 2C9 (Homo sapiens) (UniProt P11712); experiment: qHTS Assay for Inhibitors and Substrates of Cytochrome P450 2C9 (AID 883); further: on the % scale 0 is the no-effect control and ±100 the full control effect; nearly all actives have a fitted effect of over 60% in size
Outline: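 10nM CYP2C9 + 100uM Luciferin-H (=KM), 25mM KPO4; cpd 10 min 37C; NADPH regen, 60 min 37C; stop/detect with P450 Glo-Buffer 20 min; luminescence. Norm. to 57uM sulphaphenazole as full inhibition.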

[18] = qHTS Assay for Identification of Small Molecule Agonists for Hypoxia Response Element Signaling Pathway (AID 914; active means well fitted activation curve with a large enough effect in the signal ratio, with a control signal flat, not every such curve was filed as active; the % refers to the signal ratio; further: potency means the concentration at half of the fitted maximal effect); settings: ME-180 (cervical carcinoma) HRE-bla reporter, beta-lactamase ratio, CoCl2, 17 h; activation: stronger effect = higher value
Outline: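 qHTS titration; ME-180 HRE-bla cells; EC50 CoCl2 co-treatment, 17 h at 37 degrees Celsius; CCF4 dye, ex 405nm, em 460nm and 530nm; %Activity from ratio; AC50.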

[19] = measured here: cell count channel max response
[20] = measured here: lipid channel max response

Glucocorticoid receptor (Homo sapiens), sequence (P04150 whole entry, looked up, the tested form may be a part): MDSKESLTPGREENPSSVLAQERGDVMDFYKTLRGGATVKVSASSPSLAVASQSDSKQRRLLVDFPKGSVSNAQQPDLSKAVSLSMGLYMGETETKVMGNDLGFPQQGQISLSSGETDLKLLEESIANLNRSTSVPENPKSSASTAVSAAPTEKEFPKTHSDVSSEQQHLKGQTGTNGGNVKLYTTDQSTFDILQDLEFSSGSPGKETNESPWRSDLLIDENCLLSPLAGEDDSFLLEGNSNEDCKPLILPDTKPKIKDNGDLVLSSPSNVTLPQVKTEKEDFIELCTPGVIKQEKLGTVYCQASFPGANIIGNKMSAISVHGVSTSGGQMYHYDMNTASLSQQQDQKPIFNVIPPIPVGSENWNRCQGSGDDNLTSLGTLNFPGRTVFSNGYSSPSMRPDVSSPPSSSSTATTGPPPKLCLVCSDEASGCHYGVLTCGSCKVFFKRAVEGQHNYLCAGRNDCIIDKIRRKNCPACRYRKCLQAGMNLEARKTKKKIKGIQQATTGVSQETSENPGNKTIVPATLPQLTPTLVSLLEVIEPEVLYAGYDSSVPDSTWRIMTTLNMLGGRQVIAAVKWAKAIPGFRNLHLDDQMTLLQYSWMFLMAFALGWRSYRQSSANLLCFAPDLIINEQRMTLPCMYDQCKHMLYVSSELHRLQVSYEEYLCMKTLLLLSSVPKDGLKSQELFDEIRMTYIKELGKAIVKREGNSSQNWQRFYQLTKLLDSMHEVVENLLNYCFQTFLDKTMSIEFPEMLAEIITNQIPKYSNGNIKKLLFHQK
3',5'-cyclic-AMP phosphodiesterase 4B (Homo sapiens), sequence (Q07343 whole entry, looked up): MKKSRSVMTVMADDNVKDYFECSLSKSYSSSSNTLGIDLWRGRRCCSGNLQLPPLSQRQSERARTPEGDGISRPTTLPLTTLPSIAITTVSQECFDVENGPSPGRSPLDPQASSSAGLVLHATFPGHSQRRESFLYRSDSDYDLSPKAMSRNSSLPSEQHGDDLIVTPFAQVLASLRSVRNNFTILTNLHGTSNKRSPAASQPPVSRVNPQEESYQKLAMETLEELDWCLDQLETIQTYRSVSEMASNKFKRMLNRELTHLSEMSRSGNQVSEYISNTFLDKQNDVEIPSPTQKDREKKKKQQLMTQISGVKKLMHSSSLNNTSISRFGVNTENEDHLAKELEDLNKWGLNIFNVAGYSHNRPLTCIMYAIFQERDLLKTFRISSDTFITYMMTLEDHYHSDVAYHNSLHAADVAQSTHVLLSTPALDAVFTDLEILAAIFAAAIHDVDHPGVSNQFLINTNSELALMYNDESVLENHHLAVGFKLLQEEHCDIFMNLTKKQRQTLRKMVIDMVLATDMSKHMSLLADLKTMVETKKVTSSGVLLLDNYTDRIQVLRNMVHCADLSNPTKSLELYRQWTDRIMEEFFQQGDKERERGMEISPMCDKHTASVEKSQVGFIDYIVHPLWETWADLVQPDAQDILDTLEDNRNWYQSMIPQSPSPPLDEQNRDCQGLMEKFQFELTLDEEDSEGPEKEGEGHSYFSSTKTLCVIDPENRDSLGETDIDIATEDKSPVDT
Lysosomal acid glucosylceramidase (Homo sapiens), sequence (P04062 whole entry, looked up): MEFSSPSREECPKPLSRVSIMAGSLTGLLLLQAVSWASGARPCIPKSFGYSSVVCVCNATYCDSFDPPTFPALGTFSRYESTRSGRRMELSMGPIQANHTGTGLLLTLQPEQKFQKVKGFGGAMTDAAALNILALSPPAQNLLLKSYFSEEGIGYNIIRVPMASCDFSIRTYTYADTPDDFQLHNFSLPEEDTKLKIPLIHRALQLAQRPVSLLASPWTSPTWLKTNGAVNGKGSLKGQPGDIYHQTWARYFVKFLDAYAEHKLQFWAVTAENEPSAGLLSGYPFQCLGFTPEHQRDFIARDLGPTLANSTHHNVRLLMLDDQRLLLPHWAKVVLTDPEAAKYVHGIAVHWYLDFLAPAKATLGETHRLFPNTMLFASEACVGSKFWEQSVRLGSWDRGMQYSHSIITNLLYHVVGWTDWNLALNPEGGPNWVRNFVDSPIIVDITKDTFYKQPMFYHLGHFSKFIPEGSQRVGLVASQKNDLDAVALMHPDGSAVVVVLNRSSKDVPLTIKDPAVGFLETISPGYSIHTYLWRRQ
Dual specificity protein kinase CLK4 (Homo sapiens), sequence (Q9HAZ1 whole entry, looked up): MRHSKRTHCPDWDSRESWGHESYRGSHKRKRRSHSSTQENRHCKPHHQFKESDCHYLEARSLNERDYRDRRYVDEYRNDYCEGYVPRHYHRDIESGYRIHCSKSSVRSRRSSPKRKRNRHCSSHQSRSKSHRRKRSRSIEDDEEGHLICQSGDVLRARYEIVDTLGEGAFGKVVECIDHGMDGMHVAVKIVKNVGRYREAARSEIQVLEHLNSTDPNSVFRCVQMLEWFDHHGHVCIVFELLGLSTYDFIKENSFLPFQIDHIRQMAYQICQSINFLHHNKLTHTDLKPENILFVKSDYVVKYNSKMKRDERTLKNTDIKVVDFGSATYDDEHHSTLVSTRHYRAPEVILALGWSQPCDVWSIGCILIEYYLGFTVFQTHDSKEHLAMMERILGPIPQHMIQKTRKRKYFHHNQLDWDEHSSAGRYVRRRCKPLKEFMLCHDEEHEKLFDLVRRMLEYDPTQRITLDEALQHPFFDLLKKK
Ubiquitin carboxyl-terminal hydrolase 1 (Homo sapiens), sequence (O94782 whole entry, looked up): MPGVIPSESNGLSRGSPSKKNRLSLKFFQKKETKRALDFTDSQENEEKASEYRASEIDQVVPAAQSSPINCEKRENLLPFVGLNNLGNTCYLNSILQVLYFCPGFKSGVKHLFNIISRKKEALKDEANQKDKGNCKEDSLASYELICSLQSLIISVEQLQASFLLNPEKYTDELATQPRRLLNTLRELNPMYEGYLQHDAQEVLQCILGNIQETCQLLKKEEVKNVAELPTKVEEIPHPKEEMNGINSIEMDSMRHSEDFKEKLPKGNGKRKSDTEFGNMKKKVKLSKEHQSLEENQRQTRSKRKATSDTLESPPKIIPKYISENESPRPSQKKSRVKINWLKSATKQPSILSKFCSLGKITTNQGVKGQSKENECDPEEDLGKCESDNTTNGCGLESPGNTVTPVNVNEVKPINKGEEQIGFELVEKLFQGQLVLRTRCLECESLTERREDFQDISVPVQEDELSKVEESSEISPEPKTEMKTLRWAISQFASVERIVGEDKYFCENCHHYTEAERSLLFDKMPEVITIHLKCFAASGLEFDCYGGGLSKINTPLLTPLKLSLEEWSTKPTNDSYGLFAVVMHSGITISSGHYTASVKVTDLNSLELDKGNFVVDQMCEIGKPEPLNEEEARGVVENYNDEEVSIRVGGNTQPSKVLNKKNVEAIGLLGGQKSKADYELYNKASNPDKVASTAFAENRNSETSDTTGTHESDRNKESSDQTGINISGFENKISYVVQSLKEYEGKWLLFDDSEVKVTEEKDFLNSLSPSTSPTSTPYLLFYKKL
Cytochrome P450 1A2 (Homo sapiens), sequence (P05177 whole entry, looked up): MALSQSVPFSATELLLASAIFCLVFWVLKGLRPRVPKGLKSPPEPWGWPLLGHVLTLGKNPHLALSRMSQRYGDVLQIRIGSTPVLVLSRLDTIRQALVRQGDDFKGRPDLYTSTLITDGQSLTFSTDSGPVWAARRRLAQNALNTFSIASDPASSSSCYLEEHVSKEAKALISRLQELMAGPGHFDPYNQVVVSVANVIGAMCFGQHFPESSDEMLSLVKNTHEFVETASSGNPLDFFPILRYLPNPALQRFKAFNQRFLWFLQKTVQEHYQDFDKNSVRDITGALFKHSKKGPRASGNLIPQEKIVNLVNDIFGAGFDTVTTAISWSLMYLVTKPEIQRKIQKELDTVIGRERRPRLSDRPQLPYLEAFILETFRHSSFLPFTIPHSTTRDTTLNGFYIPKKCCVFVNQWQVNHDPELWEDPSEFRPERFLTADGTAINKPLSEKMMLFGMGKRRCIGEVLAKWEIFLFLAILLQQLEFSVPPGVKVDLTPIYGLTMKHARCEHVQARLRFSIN
Cytochrome P450 3A4 (Homo sapiens), sequence (P08684 whole entry, looked up): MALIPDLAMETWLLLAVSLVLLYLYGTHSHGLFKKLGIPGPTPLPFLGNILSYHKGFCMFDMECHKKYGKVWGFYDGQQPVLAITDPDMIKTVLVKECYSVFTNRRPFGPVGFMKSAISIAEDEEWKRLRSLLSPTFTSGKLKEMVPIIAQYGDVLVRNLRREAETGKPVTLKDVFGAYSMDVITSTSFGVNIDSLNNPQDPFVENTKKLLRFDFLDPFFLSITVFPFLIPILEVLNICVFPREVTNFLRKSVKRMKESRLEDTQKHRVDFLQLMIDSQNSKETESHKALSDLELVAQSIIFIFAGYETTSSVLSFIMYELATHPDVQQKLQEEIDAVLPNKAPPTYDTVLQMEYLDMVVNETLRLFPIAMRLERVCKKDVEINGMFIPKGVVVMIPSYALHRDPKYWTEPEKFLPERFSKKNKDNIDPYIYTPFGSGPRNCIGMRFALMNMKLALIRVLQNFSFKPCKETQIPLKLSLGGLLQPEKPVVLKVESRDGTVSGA
Cytochrome P450 2C9 (Homo sapiens), sequence (P11712 whole entry, looked up): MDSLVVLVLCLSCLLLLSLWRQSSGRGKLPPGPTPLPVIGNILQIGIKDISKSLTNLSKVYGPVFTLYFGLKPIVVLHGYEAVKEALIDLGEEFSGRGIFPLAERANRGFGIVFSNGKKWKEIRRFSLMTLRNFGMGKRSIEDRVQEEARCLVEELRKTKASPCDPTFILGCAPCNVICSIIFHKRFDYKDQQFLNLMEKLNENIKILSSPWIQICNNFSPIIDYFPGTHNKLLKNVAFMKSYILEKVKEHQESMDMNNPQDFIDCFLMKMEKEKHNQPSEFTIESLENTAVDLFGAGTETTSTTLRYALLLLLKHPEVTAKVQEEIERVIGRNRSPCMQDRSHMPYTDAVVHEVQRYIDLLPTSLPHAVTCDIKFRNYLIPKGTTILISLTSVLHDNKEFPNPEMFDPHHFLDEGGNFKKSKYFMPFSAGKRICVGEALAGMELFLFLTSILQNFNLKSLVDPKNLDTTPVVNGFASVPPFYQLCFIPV

Compound | activity change, negative = inhibition [1] | Potency [2] | Potency [3] | Potency [4] | Potency [5] | activity change, negative = inhibition [6] | max response [6, 19] | max response [6, 20] | Potency [7] | Potency [8] | Potency [9] | activity change, negative = inhibition [10] | activity, negative = inhibition [11] | outcome [12] | Potency [13] | Potency [14] | Potency [15] | Potency [16] | Potency [17] | Potency [18]
O=c1c(-c2cccs2)nc2cnc(N3CCOCC3)nc2n1-c1ccccc1 | 25.6% (inactive) | 5.01 µM (active) | > 9.22 µM (inactive) | > 46 µM (inactive) | inactive | -15.1% (inactive) | 13.7% | -6.13% | inactive | inactive | – | – | – | – | – | – | – | – | – | –
CCNc1ncc2nc(C)c(=O)n(CCC#N)c2n1 | -5.37% (inactive) | 12.6 µM (active) | > 9.22 µM (inactive) | > 46 µM (inactive) | – | 3.22% (inactive) | -0.74% | 2.02% | inactive | inactive | > 11.4 µM (inactive) | 8.37% (inactive) | -4.05% (inactive) | inactive | inactive | inactive | inactive | – | – | –
COc1ccc(CNc2ncnc3ccc(-c4cccnc4)cc23)c(OC)c1 | – | 0.398 µM (active) | > 46 µM (inactive) | > 46 µM (inactive) | inactive | -5.09% (inactive) | -15.1% | -21.1% | 14.1 µM (active) | inactive | > 11.4 µM (inactive) | 29.9% (inactive) | 2.05% (inactive) | inactive | – | – | inactive | 1.26 µM (active) | – | –
CN1CCN(c2ncc3ncc(=O)n(CCC#N)c3n2)CC1 | -10.2% (inactive) | 31.6 µM (active) | > 9.22 µM (inactive) | > 46 µM (inactive) | – | 6.98% (inactive) | 9.3% | 10.7% | inactive | inactive | > 11.4 µM (inactive) | -4.67% (inactive) | -3.39% (inactive) | inactive | inactive | inactive | inactive | – | – | –
CN(C)c1ncc2nc(-c3ccc(F)cc3)c(=O)n(C)c2n1 | -9.27% (inactive) | 1.58 µM (active) | > 9.22 µM (inactive) | > 46 µM (inactive) | – | 8.24% (inactive) | 18.3% | 28.6% | inactive | inactive | > 11.4 µM (inactive) | 2.27% (inactive) | -9.34% (inactive) | inactive | inactive | inactive | inactive | – | – | –
COCCNc1nc(-c2ccccc2OC)nc2ccccc12 | 12.5% (inactive) | 0.794 µM (active) | > 46 µM (inactive) | > 46 µM (inactive) | inactive | 6.78% (inactive) | 15.3% | 15.6% | inactive | inactive | > 2.29 µM (inactive) | 8.54% (inactive) | 7.08% (inactive) | inactive | inactive | – | inactive | – | – | –
CCNc1ncc2nc(-c3cn(C)c4ccccc34)c(=O)n(-c3ccccc3)c2n1 | 2.53% (inactive) | 15.8 µM (active) | > 9.22 µM (inactive) | > 46 µM (inactive) | inactive | -0.273% (inactive) | 19.3% | 17.5% | 20 µM (active) | inactive | > 11.4 µM (inactive) | 3.22% (inactive) | -9.31% (inactive) | inactive | – | inactive | inactive | – | inactive | –
CCNc1ncc2nc(-c3ccccc3)c(=O)n(Cc3cccs3)c2n1 | – | 0.316 µM (active) | > 9.22 µM (inactive) | > 46 µM (inactive) | inactive | 1.76% (inactive) | 17.2% | 16% | inactive | inactive | > 11.4 µM (inactive) | – | – | inactive | – | inactive | inactive | – | – | 3.16 µM (active)
CCNc1ncc2nc(-c3ccccc3)c(=O)n(C[C@H]3CCCO3)c2n1 | 0.0155% (inactive) | – | > 9.22 µM (inactive) | > 46 µM (inactive) | – | -15.5% (inactive) | 3.11% | -10% | inactive | inactive | > 11.4 µM (inactive) | – | – | inactive | – | – | inactive | – | – | –
Cc1nc2cnc(N3CCOCC3)nc2n(C)c1=O | -9.18% (inactive) | 6.31 µM (active) | > 9.22 µM (inactive) | > 46 µM (inactive) | – | 4.73% (inactive) | 11.2% | 13.5% | inactive | inactive | > 11.4 µM (inactive) | 3.85% (inactive) | -2.49% (inactive) | inactive | inactive | inactive | inactive | – | – | –
CN1CCN(c2ncc3nc(-c4ccc(Cl)cc4)c(=O)n(Cc4cccs4)c3n2)CC1 | 140% [activator] (active) | 10 µM (active) | > 9.22 µM (inactive) | > 46 µM (inactive) | – | 0.387% (inactive) | 19.7% | 16.2% | inactive | inactive | > 11.4 µM (inactive) | – | – | – | inactive | inactive | inactive | inactive | – | –
